Laboratory results: PubChem BioAssay (NCATS)
Records with an inconclusive call do not appear. Active and inactive are the calls of the source. Unless noted, calls come from the whole dose curve; as a rule, active = well fitted curve in the direction sought with a large enough effect; inconclusive = small, poorly fitted or top-dose-only effect, or another doubt; inactive = no such curve, though single readings can be large; an effect the other way counts as inactive or inconclusive.

What was measured:
[1] = target: 3',5'-cyclic-AMP phosphodiesterase 4B (Homo sapiens) (UniProt Q07343); test: qHTS Assay for Inhibitors of PDE-IV (AID 607; active = well fitted activation curve with a large enough effect in the main read-out, with a control signal flat, not every such curve was filed as active)
Sequence of 3',5'-cyclic-AMP phosphodiesterase 4B (Homo sapiens) (Q07343 whole entry, looked up): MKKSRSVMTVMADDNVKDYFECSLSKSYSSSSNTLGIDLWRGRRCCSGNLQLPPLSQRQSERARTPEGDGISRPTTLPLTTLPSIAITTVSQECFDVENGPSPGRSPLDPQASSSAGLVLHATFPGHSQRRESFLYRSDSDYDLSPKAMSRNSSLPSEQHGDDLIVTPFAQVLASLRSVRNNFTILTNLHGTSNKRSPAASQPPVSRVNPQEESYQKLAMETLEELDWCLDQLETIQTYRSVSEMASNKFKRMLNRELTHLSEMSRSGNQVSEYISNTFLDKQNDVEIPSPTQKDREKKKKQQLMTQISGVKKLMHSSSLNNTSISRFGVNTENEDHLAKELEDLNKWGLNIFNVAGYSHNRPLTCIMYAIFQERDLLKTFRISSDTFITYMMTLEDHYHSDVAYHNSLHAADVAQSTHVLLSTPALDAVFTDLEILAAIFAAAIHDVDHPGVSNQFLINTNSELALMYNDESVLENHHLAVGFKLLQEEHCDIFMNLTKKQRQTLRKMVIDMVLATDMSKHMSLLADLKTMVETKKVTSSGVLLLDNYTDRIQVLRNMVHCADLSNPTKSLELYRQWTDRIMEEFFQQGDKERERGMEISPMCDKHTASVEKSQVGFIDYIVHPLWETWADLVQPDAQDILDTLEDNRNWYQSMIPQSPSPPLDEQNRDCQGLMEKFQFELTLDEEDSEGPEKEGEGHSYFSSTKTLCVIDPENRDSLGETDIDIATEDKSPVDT
Procedure, shortened: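 Cell-based read-out of cAMP via a modified cyclic nucleotide-gated channel and membrane potential dye (535/590 nm) in HEK293 cells expressing PDE4 endogenously. Compounds tested up to 22.9 uM final; 100 uM RO 20-1724 reference.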

[2] = target: Guanine nucleotide-binding protein G(i) subunit alpha-1 (Homo sapiens) (UniProt P63096); test: qHTS Assay for Inhibitors of RGS12 GoLoco Motif Activity (Green Fluorophore) (AID 879)
Procedure, shortened: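 A drop in FITC polarization marked displacement of the FITC-tagged RGS12 GoLoco peptide (10 nM) from Gαi1 (50 nM). Compounds were incubated 10 min at room temperature in Tris pH 7.5 buffer containing 150 mM NaCl, 0.1 mM GDP and 0.05% NP40; unlabeled peptide titration served as control.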

[3] = target: Cytochrome P450 2D6 (Homo sapiens) (UniProt P10635); test: qHTS Assay for Inhibitors and Substrates of Cytochrome P450 2D6 (AID 891)
Procedure, shortened: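 Luminescent read-out of luciferin formed by 5 nM human CYP2D6 demethylating 30 uM Luciferin-ME EGE (Km level) over 60 min at room temperature after NADPH regeneration addition. Data normalized to full inhibition by 1.43 uM quinidine.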

[4] = target: Cytochrome P450 2C19 (Homo sapiens) (UniProt P33261); test: qHTS Assay for Inhibitors and Substrates of Cytochrome P450 2C19 (AID 899)
Procedure, shortened: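 Reactions contain 5nM enzyme, 10uM Luciferin-H EGE (KM) and 50mM KPO4; compound preincubates 10 min at 37C, NADPH regeneration starts turnover for 60 min. Luminescence after detection reagent gives activity.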

[5] = qHTS Assay for Identification of Small Molecule Antagonists for Thrombopoietin (TPO) Signaling Pathway (AID 918); details: TPO-dependent cell signaling reporter, antagonist mode
Procedure, shortened: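 Antagonist mode at EC50 TPO (26 pM) in IL-3-free medium; murine Ba/F3 cells with human TPO receptor and GPIIb-promoter luciferase, 24 hrs at 37 C before luminescent detection.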

[6] = target: Pyruvate kinase (Leishmania mexicana) (UniProt Q27686); test: qHTS Validation Assay for Inhibitors of Leishmania Mexicana Pyruvate Kinase (AID 945)
Procedure, shortened: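 Purified LmPYK (E451W mutant, 0.2 nM) was incubated 1 h at room temperature with 0.5 mM PEP and 0.1 mM ADP in 50 mM imidazole pH 7.2, 50 mM KCl, 7 mM MgCl2; ATP formed was read by PKLight luminescence, normalized to DMSO wells.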

[7] = target: Alpha-galactosidase A (Homo sapiens) (UniProt P06280); test: Counterscreen for Glucocerebrosidase Inhibitors: qHTS Assay for Human alpha-Galactosidase at pH 4.5 (AID 992)
Procedure, shortened: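 Fluorogenic 1536-well qHTS at pH 4.5 (citrate, Tween-20): 2 nM enzyme, 80 uM 4-MU-alpha-galactoside, 20 min room temperature, NaOH/glycine stop. Titration 0.7 nM to 77 uM, data normalized to no-enzyme and full-activity controls, Hill-fitted AC50.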

[8] = target: alpha-glucosidase (Oryza sativa, rice) (UniProt Q653V4); test: Counterscreen for Glucocerebrosidase Inhibitors: qHTS Assay for Rice alpha-Glucosidase at pH 5.0 (AID 997)
Procedure, shortened: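 Endpoint fluorogenic assay at pH 5.0: compounds (0.7 nM to 77 uM) titrated against 4 nM rice enzyme and 400 uM 4-MU-alpha-glucoside for 20 min at room temperature; NaOH/glycine stop, read ex 365/em 440 nm, Hill-fitted AC50.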

[9] = target: DNA dC->dU-editing enzyme APOBEC-3G (Homo sapiens) (UniProt Q9HC16); test: qHTS for inhibitors of Vif-A3G interactions: Validation (AID 588379)
Sequence of DNA dC->dU-editing enzyme APOBEC-3G (Homo sapiens) (Q9HC16 whole entry, looked up): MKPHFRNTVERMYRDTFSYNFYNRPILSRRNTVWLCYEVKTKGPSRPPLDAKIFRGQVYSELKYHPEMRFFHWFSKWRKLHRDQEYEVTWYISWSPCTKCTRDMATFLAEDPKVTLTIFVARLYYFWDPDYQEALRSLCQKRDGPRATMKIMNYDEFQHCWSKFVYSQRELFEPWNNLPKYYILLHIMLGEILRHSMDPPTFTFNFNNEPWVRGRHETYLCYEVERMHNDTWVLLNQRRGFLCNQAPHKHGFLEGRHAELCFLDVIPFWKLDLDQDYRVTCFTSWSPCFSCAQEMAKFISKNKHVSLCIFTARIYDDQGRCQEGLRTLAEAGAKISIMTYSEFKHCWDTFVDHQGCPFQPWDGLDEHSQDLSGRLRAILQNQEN
Procedure, shortened: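 Yellow fluorescence (Ex 488, Em 500-530) of Vif-coexpressing HeLa A3G-eYFP cells, scanned by Acumen cytometer, reports blocked A3G degradation. Cells plated at 700/well overnight at 37 deg C before compound addition, then a further overnight compound incubation at 37 deg C.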

[10] = Cytotoxicity counterscreen for NFkB agonists and antagonists (AID 624476)
[11] = qHTS Assay for Identification of Small Molecule Agonists for NFkB Signaling Pathway. (AID 624478)
Procedure, shortened: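 Assay medium contained 0.5% FBS and 10 mM HEPES pH 7.3. Compounds were added together with TNF alpha (10 pM final), incubated 5 h at 37 C, and the beta-lactamase signal was measured fluorometrically.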

[12] = qHTS Assay for Identification of Small Molecule Antagonists for NFkB Signaling Pathway. (AID 624479; calls by dose curve)
[13] = Cell Proliferation Assay against the TMD8 Cell Line (AID 651645); details: TMD8 DLBCL cell line proliferation/viability; at 46.1 µM (top of the series)
Procedure, shortened: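 Cell viability of the ABC DLBCL line TMD8 is measured by CellTiter-Glo luminescence following a 48-hour incubation with compound. Percent activity uses DMSO as 100% and 9.2 uM bortezomib (final) as 0%.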

[14] = Cell Proliferation Assay against the HBL1 Cell Line (AID 651646); details: HBL1 DLBCL cells; at 46.1 µM (top of the series)
Procedure, shortened: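 CellTiter-Glo luminescence after 48 h compound exposure at 37C gives percent activity, with DMSO as 100% and 9.2 uM bortezomib final as 0%. Cells: 500 log-phase HBL1 per well, RPMI plus 5% FBS.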

[15] = Cell Proliferation Assay against the TMD8 Cell Line (Caspase readout at 16 hrs) (AID 651712); details: TMD8 lymphoma cells, caspase activation luminescence
Procedure, shortened: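 Caspase-Glo luminescence measured apoptosis after a 16 h, 37 C compound exposure of TMD8 cells (500 cells/well, 5% FBS RPMI). DMSO set 0% and bortezomib at 9.2 uM final set 100% activity.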

[16] = Cell Proliferation Assay against the TMD8 Cell Line (Caspase readout at 8 hrs) (AID 651713); details: TMD8 lymphoma cells, caspase activation luminescence
Procedure, shortened: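 Luminescent caspase 3/7 assay; TMD8 cells, 8 h treatment at 37C, 5% CO2. Normalisation: DMSO 0%, 9.2 uM bortezomib 100%.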

[17] = target: Tyrosine-protein kinase Yes (Homo sapiens) (UniProt P07947); test: qHTS for small molecule inhibitors of Yes1 kinase: Primary Screen (AID 686947)
Procedure, shortened: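 In this qHTS format, inhibition is expressed relative to DMSO controls with enzyme (maximum) and without enzyme (minimum). The 60 min room-temperature reaction uses 0.1 mM ATP, with ADP detected by luminescence.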

[18] = qHTS for small molecule inhibitors of Yes1 kinase: Counter Assay (AID 686950)
Procedure, shortened: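 ADP-Glo luminescence read after a 60 min room-temperature incubation of compound with an ATP/ADP mix (0.08 mM/0.02 mM) and no kinase, following a 20 min compound preincubation. Signal scaled between ATP+ADP (max) and 0.1 mM ATP-only (min) wells; Tris pH 7.5, Mg2+, DTT.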

[19] = qHTS profiling for inhibitors of Plasmodium falciparum (3D7) proliferation (AID 743322); details: P. falciparum 3D7 proliferation; at 28.7 µM (top of the series)
Procedure, shortened: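 Parasite DNA was quantified by SYBR Green I fluorescence (ex 485, em 535 nm) after overnight lysis in saponin/Triton buffer at room temperature. Cultures at 0.3% parasitemia and 2.5% hematocrit were first exposed to compound for 72 h at 37 C; signals were normalised to artemisinin (0.29 uM) and vehicle wells.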

[20] = qHTS profiling for inhibitors of Plasmodium falciparum (DD2) proliferation (AID 743323; call rule not given here); details: lower = more inhibition; at 28.7 µM (top of the series)
Procedure, shortened: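 Parasite DNA quantified by SYBR Green fluorescence (ex 485, em 535 nm) after saponin/Triton lysis and overnight dark incubation. Cultures: 0.3% parasitemia, 2.5% hematocrit, 72 h, 37 C; data scaled between DMSO and 0.29 uM artemisinin.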

[21] = test system: Zika virus NS2B-NS3 protease; test: Primary screen GU AMC qHTS for Zika virus inhibitors (AID 1347154); note: nearly all actives have a fitted effect of over 70% in size
Procedure, shortened: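 Fluorogenic AMC-substrate cleavage by noncovalent NS2B-NS3 protease complex (25 nM, pH 8.0 Tris buffer with Tween 20) followed for 15 minutes at room temperature (~20% conversion). Percent inhibition from ex340/em450 signal change, fitted by 4-parameter Hill equation.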

[22] = Primary qHTS for small molecule stabilizers of the endoplasmic reticulum resident proteome: Secreted ER Calcium Modulated Protein (SERCaMP) assay (AID 1508630)
Procedure, shortened: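 The SH-SY5Y reporter protocol was run at 3 concentrations up to 38.3 uM (primary) or 11 concentrations (follow-up): 16 h compound, 100 nM thapsigargin for 4 h, then extracellular luciferase luminescence.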

[23] = target: Glucocorticoid receptor (Homo sapiens) (UniProt P04150); test: GR-GFP Redistribution (AID 450;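 active = compounds whose dose series gives a full or clear partial fitted curve of increased nuclear translocation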; note: potency is the fitted concentration of half-maximal effect); details: U2OS GR-GFP nuclear translocation, laser cytometry, 2 h
Sequence of Glucocorticoid receptor (Homo sapiens) (P04150 whole entry, looked up, the tested form may be a part): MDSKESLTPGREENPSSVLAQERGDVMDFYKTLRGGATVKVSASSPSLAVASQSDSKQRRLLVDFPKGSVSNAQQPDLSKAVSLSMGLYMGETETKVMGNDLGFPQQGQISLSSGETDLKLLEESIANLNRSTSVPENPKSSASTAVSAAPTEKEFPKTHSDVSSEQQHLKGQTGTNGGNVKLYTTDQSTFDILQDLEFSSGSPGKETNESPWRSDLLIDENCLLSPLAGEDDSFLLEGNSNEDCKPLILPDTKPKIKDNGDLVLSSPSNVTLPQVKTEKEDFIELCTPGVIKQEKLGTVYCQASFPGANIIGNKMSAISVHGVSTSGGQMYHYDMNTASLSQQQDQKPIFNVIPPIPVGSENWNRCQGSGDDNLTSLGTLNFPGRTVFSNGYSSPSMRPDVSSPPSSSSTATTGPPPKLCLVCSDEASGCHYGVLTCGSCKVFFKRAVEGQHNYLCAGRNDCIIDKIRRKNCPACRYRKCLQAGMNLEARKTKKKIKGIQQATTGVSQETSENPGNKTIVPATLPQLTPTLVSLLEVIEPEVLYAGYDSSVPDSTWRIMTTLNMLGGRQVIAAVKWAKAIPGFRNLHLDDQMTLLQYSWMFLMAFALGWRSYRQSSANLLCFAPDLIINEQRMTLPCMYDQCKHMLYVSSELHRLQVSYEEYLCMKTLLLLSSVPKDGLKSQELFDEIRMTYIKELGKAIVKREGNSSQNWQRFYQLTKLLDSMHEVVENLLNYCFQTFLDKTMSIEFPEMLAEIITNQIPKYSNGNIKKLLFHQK

[24] = target: Glucocorticoid receptor (Homo sapiens) (UniProt P04150); test: GR-EFC Redistribution (AID 451; calls by dose curve; note: potency is the fitted concentration of half-maximal effect); details: CHO-K1 GR-EFC translocation, beta-gal luminescence, 2 h
Procedure, shortened: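 Translocation of GR-ED fusion to nuclear EA restores b-gal, read by luminescence after 1 h room-temperature detection. Engineered CHO-K1 biosensor cells, 1,000/well, exposed 2 h at 37 C to titrations up to 46 uM final.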

[25] = target: Mitogen-activated protein kinase 10 (Mus musculus) (UniProt Q61831); test: JNK3 AlphaScreen Assay (AID 530; active = well fitted curve in either direction with a large enough effect, not every such curve was filed as active;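 note: kinase came from lysate of stimulated human HepG2 cells; signal reports phosphorylation of biotinylated GST-cJun 1-79 at Ser73 with 10 µM ATP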)
Procedure, shortened: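 Kinase buffer: 20 mM Tris-HCl pH 7.6, 10 mM MgCl2, 1 mM DTT, 0.1 mM Na3VO4, 0.01% Tween-20; ATP 10 uM. Substrate biotin-GST-cJun(1-79), enzyme from activated HepG2 lysates. Detection by Ser73 phospho-antibody AlphaScreen.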

c1ccc(CN2CCC3(CCc4ccccc43)CC2)cc1
inactive: Potency [23] > 46 µM | Potency [24] > 46 µM | Potency [9] | Potency [21] | Potency [22]

COc1cc([C@@H]2c3cc4c(cc3[C@@H](O[C@@H]3O[C@H]5CO[C@@H](C)O[C@@H]5[C@@H](O)[C@H]3O)[C@@H]3COC(=O)[C@@H]23)OCO4)cc(OC)c1O
inactive: Potency [25] | Potency [1] | Potency [9] | Potency [21] | Potency [22]
